Experiments:
Assay in all cases: PBM binding z-score (relative to random genomic background probes); higher = stronger binding; sequences stand for … in GC…GCGATTGACAGCGTAGAATGAAGG
[1] = tested on: FXR:RXRa (NR concentration 270 nM, RXRa partner concentration 90 nM)
In short: (§1)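 Scanned fluorescence from custom Agilent 4×180K protein-binding microarrays was regression-normalized. Binding z-scores use random background probes as reference. Ligand-free nuclear receptor dimers were incubated on the arrays for 1 h and detected with antibodies against each partner (one per run).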

[2] = tested on: LXRa:RXRa (NR concentration 270 nM, RXRa partner concentration 90 nM)
In short: as §1

[3] = tested on: LXRa homodimer (NR concentration 270 nM)
In short: as §1

[4] = tested on: LXRb:RXRa (NR concentration 270 nM, RXRa partner concentration 90 nM)
In short: as §1

[5] = tested on: LXRb homodimer (NR concentration 270 nM)
In short: as §1

[6] = tested on: PPARa:RXRa (NR concentration 270 nM, RXRa partner concentration 90 nM)
In short: as §1

[7] = tested on: PPARg:RXRa (NR concentration 180 nM, RXRa partner concentration 90 nM)
In short: as §1

[8] = tested on: PPARg:RXRa 270nM:90nM, anti-RXR (NR concentration 270 nM, RXRa partner concentration 90 nM)
In short: as §1

[9] = tested on: PPARg:RXRa 30nM:10nM, anti-RXR (NR concentration 30 nM, RXRa partner concentration 10 nM)
In short: as §1

[10] = tested on: PPARg:RXRa 90nM:30nM, anti-RXR (NR concentration 90 nM, RXRa partner concentration 30 nM)
In short: as §1

[11] = tested on: PPARg:RXRa DBDmut IVT, anti-RXR (DBD mutation: RXRa K156A/R161A, NR concentration 270 nM, RXRa partner concentration 90 nM)
In short: as §1

[12] = tested on: PPARg:RXRa IVT, anti-PPARg (NR concentration 270 nM, RXRa partner concentration 90 nM)
In short: as §1

[13] = tested on: PPARg DBDmut:RXRa IVT, anti-PPARg (DBD mutation: PPARg1 K132A/R137A, NR concentration 270 nM, RXRa partner concentration 90 nM)
In short: as §1

[14] = tested on: PPARg DBDmut IVT, anti-PPARg (DBD mutation: PPARg1 K132A/R137A, NR concentration 270 nM)
In short: as §1

[15] = tested on: PPARg homodimer (NR concentration 180 nM)
In short: as §1

[16] = tested on: PXR:RXRa (NR concentration 270 nM, RXRa partner concentration 90 nM)
In short: as §1

[17] = tested on: PXR homodimer (NR concentration 270 nM)
In short: as §1

[18] = tested on: RARa:RXR (NR concentration 270 nM, RXRa partner concentration 90 nM)
In short: as §1

[19] = tested on: RARa homodimer (NR concentration 270 nM)
In short: as §1

[20] = tested on: RARb:RXRa (NR concentration 270 nM, RXRa partner concentration 90 nM)
In short: as §1

Sequence | PBM binding z-score [1] | PBM binding z-score [2] | PBM binding z-score [3] | PBM binding z-score [4] | PBM binding z-score [5] | PBM binding z-score [6] | PBM binding z-score [7] | PBM binding z-score [8] | PBM binding z-score [9] | PBM binding z-score [10] | PBM binding z-score [11] | PBM binding z-score [12] | PBM binding z-score [13] | PBM binding z-score [14] | PBM binding z-score [15] | PBM binding z-score [16] | PBM binding z-score [17] | PBM binding z-score [18] | PBM binding z-score [19] | PBM binding z-score [20]
TCGGCTAGGTCAGTTGGTCAGCTAACGAGCTGCC | 1.1 | 0.58 | -0.132 | 0.27 | -0.753 | 1.48 | 0.0282 | 1.28 | 0.913 | 1.11 | 1.62 | 1.9 | -0.718 | -0.778 | 0.3 | 0.186 | -0.113 | 0.266 | -0.561 | 3.52
ATCGAAAGATCGACGAGGTGAGTATACACCGTTT | -0.0851 | -0.16 | -0.368 | -0.346 | -0.329 | 0.0246 | 0.902 | -0.253 | 0.289 | 0.00942 | -0.646 | 0.27 | 0.0625 | 0.447 | -0.719 | -0.123 | 0.0422 | 0.105 | -0.0578 | -0.0508
AGAATGAGGCTACCAAAGATCAGGGAAACGCTTG | -0.398 | 0.883 | -0.337 | -0.482 | -1.07 | 0.361 | 0.85 | 0.0255 | -0.0527 | 0.1 | 1.61 | 0.854 | 0.153 | -0.213 | -0.49 | -0.51 | -0.439 | -0.0885 | -0.557 | 0.164
GCTATTAGTTGAAAGGGCAACCCAATGATTCTCG | 0.453 | 0.68 | 0.645 | 0.925 | -0.181 | 2.4 | 2.65 | 4.29 | 1.81 | 3.88 | 0.127 | 0.818 | -0.129 | 0.251 | 1.44 | 0.791 | 0.511 | 1.27 | 0.81 | 2.08
TCTTGAAGATCAATAGAGGTTAAGAAAGTGCGCT | 1.21 | 3.88 | 0.18 | 1.99 | -0.548 | 1.79 | -0.0471 | 1.56 | 2.76 | 2.46 | 1.44 | 0.203 | 0.527 | 0.485 | -0.0803 | 3.15 | 0.215 | 1.81 | -0.211 | 0.913
GTACTAAGGTGAATAGGTCGTTGATGAGTAGGCG | 1.68 | 1.21 | 0.221 | 0.926 | 0.00742 | 2.75 | 1.77 | 2.5 | 0.778 | 1.53 | 2.8 | 3.12 | 0.603 | 0.0798 | 1.34 | 1.22 | 0.545 | 2.45 | 1.14 | 2.62
TCGAGTAGGCTAGGGGCATTCAGAATGGCGTCGA | -0.172 | -0.557 | -0.903 | -0.262 | -1.16 | 0.162 | -0.111 | 0.716 | 0.676 | 0.504 | 0.831 | -0.362 | -1.38 | -1.61 | -0.968 | -0.194 | -0.983 | -0.131 | -1 | 0.171

— the supplement of paper PMC6555819
